# Compounds with a hit are over-represented: about 8.3% of the library has one in this group of screens.
# VP16 counter: Gal4-VP16 reporter inhibition counter-screen. Drosophila S2 Gal4-VP16 UAS-luciferase, luminescence, 20 h. Potency, µM (top dose mostly 53.6 µM), for inactives: at the top dose activity, negative = inhibition, most hits filed as inhibitors. 310,000 compounds, 3.5% hits;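 also: Gal4-VP16 expression switched on by copper sulfate through the metallothionein promoter; potency is read from the fitted curve at half-maximal effect; % is scaled to controls: 0 for no effect and ±100 for the full control effect; nearly all actives have a fitted effect of over 50% in size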
# BCR signal inh: inhibitors of chronic active B-cell receptor signaling. ABC-DLBCL IkBa-CBG/CBR reporter, luminescence ratio, 4 h. Potency, µM (highest dose often 46.1 µM), for inactives: top-dose activity change, negative = inhibition, actives largely listed as inhibitors. 340,000 compounds, 0.05% hits. AID 493014; active = well fitted inhibition curve with a large enough effect in the signal ratio, with a control signal flat, not every such curve was filed as active; inconclusive = small, poorly fitted or top-dose-only effect, or effect the other way, or a change in a side signal; the % refers to the signal ratio;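 also: potency is read from the fitted curve at half-maximal effect; plate controls were basal doxycycline-induced cells for no effect and cells given 10 µM MG132 for full effect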
#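 Cell line TMD8 (human ABC DLBCL), stably expressing tet-inducible CBG68-IkBa fusion and CBR; IMDM/0.5% FBS; cpd up to 46 uM; dox induction, 4 h, 37C/5% CO2; dual luminescence; green/red ratio; MG132 control.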
# SW480 rerep: induces DNA re-replication in SW480 colon adenocarcinoma cells; SW480 DNA re-replication, Hoechst DNA content imaging, 48 h; Potency, µM (series often up to 46.1 µM), for the others: at the top dose re-replication activation, usual class: activators; 340,000 compounds, 1.8% hits; also: potency is read from the fitted curve at half-maximal effect; % of control where 0% means no effect; nearly all actives have a fitted effect of over 55% in size
#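 Readout is total intensity of Hoechst-stained nuclei, excited at 405 nm and collected at 500-530 nm. Compound treatment lasted 48 hr at 37 C in 5% CO2 before staining.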
# RORgamma inh: inhibitors of mouse ROR gamma transcriptional activity. P51450. Drosophila S2 Gal4-RORgamma UAS-luciferase reporter, 20 h. Potency, µM (titrated, usually from 53.6 µM), for inactives: at the highest dose activity change, negative = inhibition, most hits filed as inhibitors. 310,000 compounds, 5.4% hits. AID 2551; also: potency is read from the fitted curve at half-maximal effect; % is scaled to controls: 0 for no effect and ±100 for the full control effect; nearly all actives have a fitted effect of over 60% in size
# Target sequence (P51450 whole entry, looked up, the tested form may be a part): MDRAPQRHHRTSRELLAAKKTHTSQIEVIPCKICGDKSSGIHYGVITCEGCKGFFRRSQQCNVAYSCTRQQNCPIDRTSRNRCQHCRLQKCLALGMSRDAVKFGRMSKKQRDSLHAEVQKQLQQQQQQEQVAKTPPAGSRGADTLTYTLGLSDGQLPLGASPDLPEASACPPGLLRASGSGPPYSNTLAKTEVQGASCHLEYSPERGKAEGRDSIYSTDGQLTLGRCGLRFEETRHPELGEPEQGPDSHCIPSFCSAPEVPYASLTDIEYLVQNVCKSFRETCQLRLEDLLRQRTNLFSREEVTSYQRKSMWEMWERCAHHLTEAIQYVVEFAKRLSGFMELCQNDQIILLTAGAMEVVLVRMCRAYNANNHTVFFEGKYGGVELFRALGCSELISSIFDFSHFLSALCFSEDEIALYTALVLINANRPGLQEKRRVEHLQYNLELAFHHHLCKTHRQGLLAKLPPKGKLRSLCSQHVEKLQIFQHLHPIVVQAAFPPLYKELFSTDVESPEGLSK
#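 Stably transfected Drosophila Schneider cells are the test system, with ROR gamma fused to Gal4 and luciferase under UAS control; luminescence is read after 20 hr of 700 uM copper sulfate induction at ambient temperature.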
# MCF10A rerep: induces DNA re-replication in MCF 10a normal breast cells | MCF 10A DNA re-replication, Hoechst nuclear intensity, 48 h | Potency, µM (top dose mostly 46.1 µM), without a hit: at the top dose activity, positive = re-replication, actives largely listed as activators | 350,000 compounds, 2.9% hits; also: potency is read from the fitted curve at half-maximal effect; % of control where 0% means no effect; nearly all actives have a fitted effect of over 50% in size
# Giardia killer: Giardia lamblia killing; activity change, % at 7.66 µM, hits read low; AID 540267; Giardia lamblia trophozoite viability; 340,000 compounds, 0.15% hits; in the data active = activity change below about -80%; inconclusive = between about -30% and that limit;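 also: parasites exposed to compound for two days anaerobically before the ATP read; % is scaled to controls: 0 for no effect and ±100 for the full control effect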
#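 Trophozoite viability was measured as ATP-dependent luminescence, read 15-30 min after reagent addition. Before that, parasites at 100 cells/well were exposed to compounds for 48 h, anaerobically, at 37 deg C.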
# * marks the source's active call; other numbers are inactive results; ? = inconclusive; · = not tested or not shown; ! = a repeat was not active; [ ] = remark or other dose. Unless noted, calls follow the shape of the dose curve; as a rule, active = well fitted curve in the direction sought with a large enough effect; inconclusive = small, poorly fitted or top-dose-only effect, or another doubt; inactive = no such curve, though single readings can be large; an effect the other way counts as inactive or inconclusive.
SMILES,VP16 counter,BCR signal inh,SW480 rerep,RORgamma inh,MCF10A rerep,Giardia killer
Cc1ccc(Sc2c(C=O)c3ccccc3n2C)cc1,?,-12%,15µM*,32%,?,0
Cc1ccc(CNS(=O)(=O)c2ccc3c(c2)CCN3C(=O)C2CCC2)cc1,0%,2%,-3%,2%,6%,-29
CC1(C)Cc2c(sc3ncnc(NN)c23)CO1,?,1%,?,?,9%,-1
COc1ccc(NC(=O)Nc2ccc3c(c2)C(=O)N([C@@H](C)CO)C[C@@H](C)[C@@H](CN(C)S(=O)(=O)c2cn(C)cn2)O3)cc1,·,?,1%,·,?,-16
Clc1ccc(-c2nn3c(-c4cc(-c5ccccc5)n[nH]4)nnc3s2)cc1,·,·,·,·,·,2
COc1cc(/C=N/NC(=O)NC2CCCCC2)ccc1O,4%,13µM*,-5%,-17%,-1%,-7
CCC(C)(C)c1nnc(NC(=O)c2cccc([N+](=O)[O-])c2)s1,?,?,16%,13µM*,-4%,8
Cc1ccc2oc(C(=O)Nc3nnc(CC(C)C)s3)c(C)c2c1,2%,0%,-6%,7.1µM*,2%,1
Cc1cc(C)cc(N(CCC(=O)Nc2nnc(C3CC3)s2)S(=O)(=O)c2ccc(Cl)cc2)c1,?,1%,23µM*,-12%,?,17
O=C(Nc1nnc(-c2ccccc2)o1)NC1CCCCC1,4.5µM*,2%,-1%,2.5µM*,9%,-10
COC(=O)c1cnc(Oc2ccc(NC(=O)NC(=O)c3c(OC)cccc3OC)cc2)cc1C(F)(F)F,-9%,?,2.6µM*,33%,0.82µM*,-28
O=C(NCc1ccccc1)C(c1ccc(F)cc1)N(C(=O)c1csnn1)C1CCCC1 (configuration not stated),-2%,1%,20%,18%,?,3
Cc1nn(CC(=O)N2CCc3ccccc32)c(C)c1S(=O)(=O)NC(C)(C)C,·,?,-7%,·,6%,2
O=C(/C=C1\C(=O)Nc2ccccc21)/C=C1\C(=O)Nc2ccccc21,10µM*,?,?,13µM*,?,-17
O=c1ccc2cc(S(=O)(=O)Nc3ccc(Br)cc3)ccc2o1,1%,3%,-2%,?,1%,0
Cc1cccnc1NC(=S)Nc1ccc(F)cc1F,?,-16%,-2%,6.3µM*,-35%,-1
COC(=O)c1ccccc1NC(=S)NC(=O)CC(C)C,?,?,-1%,13µM*,0%,-12
CSc1nsc(/C=C/Nc2ccc(Cl)cc2)c1C#N,4%,1%,5%[9.22 µM],12%,?,-14
c1cc(CCCc2ccncc2)ccn1,·,-6%,-2%,·,0%,10
CCOP(=O)(NC12CC3CC(CC(C3)C1)C2)NC12CC3CC(CC(C3)C1)C2,0%,-3%,-12%,-29%,-3%,-6
O=C(Cn1cc(COc2ccc(Br)cc2[N+](=O)[O-])nn1)c1ccc(O)cc1,·,·,9.2µM*,·,14%,14
CC(=O)c1c(N2CCCCC2)nc(=S)n(Cc2ccccc2)c1C,-25%,0%,10%,11µM*,-182%[0.0737 µM],-8
Clc1ccc(-c2nnc(-c3ccccc3)o2)cn1,-8%,?,-2%,1%,-5%,3
O=C(Nc1nc(-c2ccccn2)cs1)c1cc(Cl)ccc1[N+](=O)[O-],2.8µM*,?,?,1.1µM*,10%,0
Brc1ccc(/C=N/Nc2nc3ccccc3o2)cc1,?,?,-8%,8.9µM*,5%,-9
SMILES,VP16 counter,BCR signal inh,SW480 rerep,RORgamma inh,MCF10A rerep,Giardia killer
CCc1nnc(NC(=O)CSc2nc(N)c(NC(=O)c3ccc(OC)cc3)c(=O)[nH]2)s1,3%,-2%,-25%,?,7%,0
CSCc1cc(N(C)c2ccccc2)nc(-c2ccccn2)n1,3.2µM*,-11%,-1%,0.56µM*,1%,20
Cc1cc(C)cc(NC(=S)/N=C(\N)Nc2nc(C)c3ccccc3n2)c1,3.2µM*,?,?,2µM*,-46%,0
Cc1ccc(C(=O)NC(=S)NNC(=O)CC#N)cc1,3%,?,-1%,10µM*,4%,1
O=C(CCNc1ccc(F)cc1)c1ccco1,?,?,?,11µM*,?,-19
C=C1/C(=C\C=C2/CCC[C@]3(C)[C@@H]([C@H](C)CCCC(C)(C)O)CC[C@@H]23)C[C@@H](O)C[C@@H]1O,?,?,2%,10µM*!,21µM*,·
O=C(NCc1ccccn1)c1ccc(Cn2c(=S)[nH]c3ccc(Br)cc3c2=O)cc1,-2%,-8%,3%,-2%,?,1
O=C(Nc1nccs1)C1CCN(S(=O)(=O)c2c(Cl)cccc2Cl)CC1,9%,?,0%,8.9µM*,?,-3
CCn1c(C(=O)N2CCC(Cc3ccccc3)CC2)cc2sccc21,3%,1%,1%,8%,21µM*,5
Cc1ccc(-c2c(C(=O)N/N=C/c3ccco3)nnn2-c2nonc2N)cc1,?,?,2%,6.3µM*,-4%,22
COc1ccc(CNc2nc(-c3ccc(C(=O)N(C)C)cc3)nc3ccccc23)c(OC)c1,-5%,·,·,?,·,·
Cc1nc(-c2ccccn2)nc(SCC(=O)N2CCOCC2)c1Cl,-4%,?,0%,-20%,-2%,-6
O=C(NC(=S)NC1CCCCCC1)c1cncc(Br)c1,6.3µM*,1%,0%,3.5µM*,?,5
NC(=O)N/N=C/c1cn(-c2ccccc2)nc1-c1cccnc1,3%,-4%,-11%,-3%,0%,20
Cc1cc(NC(=O)c2ccc(F)cc2)n(C)n1,-15%,-1%,2%,-10%,2%,15
O=c1cc(-c2ccccc2)[nH]c2ccc(F)cc12,-6%[96.6 µM],?,1.6µM*,?,2.1µM*,10
NC(=S)N/N=C1\CC(c2ccc3c(c2)OCCO3)Oc2ccc(F)cc21 (configuration not stated),6.3µM*,?,-4%,6.3µM*,6%,0
Cc1c(-c2cccc(Cl)c2)nc2ccccc2c1C(=O)OC/C(O)=C(\C#N)c1nc2ccccc2[nH]1,3%,?,?,-29%,5.2µM*,20
N#C/C(=C(/O)CN1C(=O)c2ccccc2C1=O)c1nc2ccccc2[nH]1,?,1%,-2%,11µM*,6%,21

# Screens: PubChem, National Center for Advancing Translational Sciences (NCATS)
